# Hit rate of the full screen: of about 75,000 compounds, about 5,700 (7.6%) were called active. Entries that show only a call come without a potency. Roughly 7% stayed inconclusive and do not appear here. The full list was thinned out, with actives kept by preference. Unmarked numbers belong to inactive results. Calls follow the shape of the dose curve; as a rule, active = well fitted inhibition curve with a large enough effect; inconclusive = small, poorly fitted or top-dose-only effect; inactive = no such curve, though single readings can be large or run the other way.
# Biological target: 3-hydroxyacyl-CoA dehydrogenase type-2 (Homo sapiens) (UniProt Q99714)
# Experiment: qHTS Assay for Inhibitors of HSD17B4, hydroxysteroid (17-beta) dehydrogenase 4;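 also: the protocol describes HADH2 (HSD17B10) and not the HSD17B4 of the title; nearly all actives have a fitted effect of over 70% in size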
# Settings: recombinant HSD17B10, NADH fluorescence kinetic; series mostly up to 57.1 µM
# How it was run: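 His-tagged E. coli-expressed HADH2 at 20 nM in 100 mM Tris-HCl pH 9.0 with 0.01 % Tween-20, preincubated 15 min with compound at room temperature. Reaction with 1 mM NAD+ and 90 uM beta-hydroxybutyryl coenzyme A; NADH fluorescence (360/450 nm) read kinetically over 4 min, last minus first point.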
# Potency is read from the fitted curve at half-maximal effect.
Compound,Potency,"activity change, negative = inhibition"
O=C1c2ccccc2C(=O)N1CCCSc1ccccc1,,-1.64% [at 11.4 µM]
COC(=O)C(C)Sc1ccc2nnc(-c3cccc(F)c3)n2n1 (centres undefined),25.1 µM (active),
COc1cccc(-n2c(Cc3cc(=O)[nH]c(=O)[nH]3)nnc2SCC(=O)Nc2ccccc2)c1,inactive,
Cc1cc(C)cc(N)c1,inactive,
CCCS(=O)(=O)N1CCC(C(=O)NCCc2ccc(OC)c(OC)c2)CC1,inactive,
COc1ccc(Br)c2c1C[C@H](C(=O)O)CC2,,7.09% [at 11.4 µM]
CCOc1ccc(S(=O)(=O)n2ccnc2)c2ccccc12,inactive,
C[C@H]1O[C@@H](CC(=O)O)Cc2c1c(O)c1c(O)cc(-c3cc(=O)c4c(=O)c5c(c(=O)c=4c3=O)C[C@H](CC(=O)O)O[C@@H]5C)c(O)c1c2O,3.98 µM (active),
CN1CCN(c2ncc3nc(-c4ccc(Cl)cc4)c(=O)n(-c4ccccc4)c3n2)CC1,25.1 µM (active),
O=C1NC(c2cc3c(cc2Cl)OCO3)Oc2ccccc21 (centres undefined),31.6 µM (active),
Cn1cc(-c2nc3cncnc3n(-c3ccccc3)c2=O)c2ccccc21,inactive,
Cc1c(CN2CCC(C)CC2)c(=O)n(-c2ccccc2)n1C,inactive,
O=C(NCc1ccccn1)c1cnc2sccn2c1=O,25.1 µM (active),
O=C(CS(=O)(=O)c1cn(Cc2cccc(F)c2)c2ccccc12)N1CCCCC1,inactive,
Cc1ccc2c(NC(=O)C3CC3)cccc2n1,inactive,
Cc1ccccc1NC(=O)Cc1nnc(SCC(=O)N2CCN(c3ccccc3)CC2)n1C,inactive,
CN1CCN(S(=O)(=O)c2ccc(NC(=O)C3CCCO3)cc2)CC1 (centres undefined),inactive,
CCOC(=O)N1CCC(NC(=O)c2cnn3ccccc23)CC1,31.6 µM (active),
CC1CCCN(C(=O)c2ccc3c(c2)C(=O)N(CCC2=CCCCC2)C3=O)C1 (centres undefined),inactive,
C=CCSc1nnc(Cn2c(=O)sc3ccccc32)n1C,inactive,
Cc1nc2cnc(N3CCNCC3)nc2n(CCc2ccccc2)c1=O,25.1 µM (active),
c1ccc(CCN2CCN=C2Cc2ccccc2)cc1,,7.62% [at 11.4 µM]
CCOC(=O)CSc1nnc(-c2ccco2)n1C,inactive,
CCOC(=O)c1sc(NC(=O)CSc2ncccn2)c(C#N)c1C,inactive,

Compound,Potency,"activity change, negative = inhibition"
O=C(Nc1nncs1)c1ccccc1NS(=O)(=O)c1cccs1,25.1 µM (active),
CN(C)CCSc1nc(N)c2c3c(sc2n1)COC(C)(C)C3,inactive,
CCOC(=O)N1CCN(C(=O)c2n[nH]c(=O)c3ccccc23)CC1,inactive,
Cc1cc(NC(=O)CN2CCC(O)(c3cccc(F)c3)CC2)no1,inactive,
CCOc1ccc(OCC)c(NC(=O)C2CCN(S(=O)(=O)c3c(C)noc3C)CC2)c1,inactive,
CCOC(=O)c1cc2cc(C)ccc2[nH]1,inactive,
C[C@@H](C(=O)Nc1ccc2ccccc2c1)[C@@H]1C[C@@]1(C)[C@@H](NC(=O)c1cccnc1)c1ccccc1,inactive,
COc1ccc(C(=O)n2nc(-c3ccc(Cl)cc3)nc2N)cc1OC,inactive,
COC(=O)c1c(NC(=O)CSc2nncs2)sc2c1CCCCC2,inactive,
CCNC(=O)N1CCNC(=O)C1CC(=O)Nc1ccc(C(=O)OCC)cc1 (centres undefined),inactive,
Cc1c(C)c2c(c(C)c1O)CC[C@@](C)(CN1CCN(c3cc(N4CCCC4)nc(N4CCCC4)n3)CC1)O2,inactive,
CCCCCNC(=O)Cc1ccc(OC)cc1,inactive,
CC(C)(C)c1csc(NC2=NS(=O)(=O)c3ccccc32)n1,inactive,
COc1ccc(C2C(C(=O)Nc3ccccc3OC)=C(C)Nc3nnnn32)c(OC)c1 (centres undefined),inactive,
CCCCc1c(O)nc2n(c1=O)CCS2,inactive,
COc1ccc(N2C(=O)C3CCCN3C2c2cc(OC)c(OC)cc2OC)cc1 (centres undefined),inactive,
COC(=O)[C@@H]1C[C@@]2(O)[C@H](O)[C@H](O)[C@H](O)C[C@H]2N1Cc1ccc(C(C)(C)C)cc1,inactive,
Oc1ccc(O)c2c(O)cccc12,12.6 µM (active),
Cc1ccc(NC(=O)CCN2CCc3ccccc3C2)cc1,inactive,
O=C(C1CCCO1)N1CCC(c2nc3ccccc3[nH]2)CC1 (centres undefined),inactive,
CN1CCc2[nH]nc(-c3n[nH]c4c3CN(C)CC4)c2C1,,4.35% [at 11.4 µM]
Cc1ccn2cc(C(=O)NC3CCN(Cc4ccccc4)CC3)nc2c1,31.6 µM (active),
Cc1ccc(S(=O)(=O)c2c(N)n(C)c3nc4ccccc4nc23)cc1,25.1 µM (active),
C=C1C([C@@]2(C)C(OC(C)=O)CC(=O)O[C@@](C)(COC(C)=O)C2CC(=O)OC)C(OC=O)C(OC(=O)C(O)C(C)CC)[C@]2(C)C(c3ccoc3)CC(=O)C12O (some centres undefined),inactive,

Compound,Potency,"activity change, negative = inhibition"
COc1cccc2cc(C(=O)N(C)C)c(=O)oc12,inactive,
COCC(=O)Nc1nnc(COc2ccccc2)s1,inactive,
O=C(c1cnccn1)N1CCC[C@@]2(CCN(Cc3ccncc3)C2)C1,inactive,
COc1ccc(Cl)cc1NC(=O)c1oc(C)nc1C,inactive,
CCOc1ccc2nc(SC(CC)C(=O)Nc3cc(C)on3)sc2c1 (centres undefined),inactive,
COc1ccc(-c2ccnc(SCC(=O)N3CCOCC3)n2)cc1,25.1 µM (active),
Cc1ccc(C(=O)COc2cccc(NC(=O)c3ccco3)c2)cc1,inactive,
COC(=O)C1=CN(C)C=C(C(=O)OC)C1c1ccc(Cl)cc1Cl,31.6 µM (active),
C/C(CCN1CCCCc2nc(C)c(C)cc21)=N\O[C@@H](C)c1cn([C@@H]2COC[C@@H]2O)nn1,,0.914% [at 11.4 µM]
O=C(Nc1cccnc1)c1ccc2c(c1)OCO2,inactive,
Cc1ccc2cccc(O)c2[n+]1[O-],inactive,
Cn1c(=O)c2c(nc(NCCc3ccccc3)n2Cc2ccccc2)n(C)c1=O,31.6 µM (active),
O=C1CC(c2cccc(Br)c2)C2=C(CCCC2=O)N1 (centres undefined),inactive,
COCCn1c(-c2ccc(OC)c(OC)c2)nc2ccccc21,25.1 µM (active),
Cc1ccnc(-n2sc3ccccc3c2=O)n1,3.16 µM (active),
COC(=O)C1(C)C=CC2(CCCCC2)N1C(C)=O (centres undefined),inactive,
CCCCn1c(SCC(=O)N2CCC(C(=O)OCC)CC2)nc2cc(S(N)(=O)=O)ccc21,inactive,
COCCNC(=O)COc1ccc(C)c(C)c1,inactive,
CN(C)c1cc2c(Nc3ccc4c(cnn4Cc4ccccc4)c3)ncnc2cn1,inactive,
O=C(Nc1ccccc1)N[C@H]1C[C@H](C(=O)O)Nc2cc(Cl)cc(Cl)c21,inactive,
CCCn1c(=O)c2[nH]c(C3CCCC3)nc2n(CCC)c1=O,inactive,
COc1ccc(-n2c(C)nc3c(cnn3-c3ccccc3)c2=O)cc1,inactive,
CC1(C)C=CC(=O)[C@]2(C)C1CC(=O)[C@]1(C)C2CC[C@@]2(C)C(c3ccoc3)OC(=O)C3OC321 (some centres undefined),inactive,
CCOC(=O)CSC1=C(C#N)C(c2ccco2)C(C(=O)OCc2ccccc2)=C(C)N1 (centres undefined),inactive,

Compound,Potency,"activity change, negative = inhibition"
C=CCn1c(N)c(C(=O)OCC(C)C)c2nc3ccccc3nc21,31.6 µM (active),
Cc1ccc(S(=O)(=O)N(C)CC(=O)N2CCc3ccccc32)cc1,inactive,
Cc1cc(Nc2cccc(F)c2)n2ncnc2n1,inactive,
O=C(O)c1ccc(NC(=O)c2cccs2)cc1,inactive,
CCOC(=O)[C@]1(C(/C=C/c2ccco2)NC(=O)OC)CCCC1=O (some centres undefined),,-2.18% [at 11.4 µM]
CCC(c1nnnn1Cc1ccccc1)N(Cc1cc2cc(OC)ccc2[nH]c1=O)CC1CCCO1 (centres undefined),inactive,
COc1ccc(OCCCC(=O)Nc2nnc(C3CCCO3)s2)cc1 (centres undefined),inactive,
CCOC(=O)c1cnc(SCC(=O)NCc2ccco2)nc1N,inactive,
O=C(O)c1nn(-c2ccc(Cl)cc2)c2c1C(=O)c1ccccc1C2=O,,-2.81% [at 11.4 µM]
O=C(Nc1ccc(-c2nnc(-c3ccccc3)o2)cc1)C1CCCO1 (centres undefined),20 µM (active),
COc1ccc(-n2c(SCC(=O)OC(C)C)nnc2-c2ccccn2)cc1,inactive,
CCC(=NC1CC(C)(C)NC(C)(C)C1)C1=C(O)CC(C)(C)CC1=O,inactive,
O=C1CC(c2ccccc2)C(=O)N1c1cccc(O)c1 (centres undefined),inactive,
CCOC(=O)c1cc2ccccc2nc1C,inactive,
CN(C(=O)COc1nnc(-c2cccs2)c(-c2cccs2)n1)c1ccccc1,inactive,
CC(N)=NCc1cccc(CN)c1,inactive,
Cc1ccc2c(c1)N(CCCC(=O)NCc1cccnc1)C(=O)CO2,inactive,
CNc1nc(-c2ccccc2OC)nc2ccccc12,inactive,
CCc1nc2ccccc2n(CCOCCOCCn2c(=O)c(CC)nc3ccccc32)c1=O,inactive,
CCc1ccc(N2CC(C(=O)NC3=NCCS3)CC2=O)cc1 (centres undefined),inactive,
Cc1cccc(NC(=O)c2ccc3ccccc3n2)n1,inactive,
O=C(CSc1nc2ccccc2o1)N1CCN(c2ccc(Cl)cc2)CC1,inactive,

# — PubChem BioAssay AID893 (National Center for Advancing Translational Sciences (NCATS), 2007)
